From PubChem
The list is not random: actives were taken first. Their share in the collection is about 3.8%.
TGFb SMAD3 inh: inhibitors of TGF-b signaling | Potency, µM (doses to about 46.1 µM), usual class: inhibitors | AID 588855 | HepG2 CAGA-GFP TGF-b/SMAD3 reporter, GFP fluorescence, 18 h; TGF-beta stimulated, 500 pg/mL final | 1.2% of 410,000 active; further: nearly all actives have a fitted effect of over 65% in size
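HEPG2 CAGA-GFP, 1000 cells/well; 2 h settle, 37 C; cpd via pin tool; TGF-b 500 pg/mL final; 18 h, 37 C; GFP imaging ex488/em500-530; %Activity normalised to -TGF-b and +DMSO controls; CRC fit, curve class.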
HepG2 tox-1: counter-screen for TGF-b inhibitors: cytotoxicity in HepG2 cells; HepG2 CAGA-GFP viability, ATP luminescence, 18 h; Potency, µM (top dose mostly 46.1 µM), actives largely listed as cytotoxic; 0.76% of 410,000 active
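CellTiter-Glo luminescence gave cytotoxicity after 18 hours at 37 degrees C. The cells were HepG2 CAGA-GFP in 1% FBS DMEM, stimulated with 500 pg/mL TGF-beta after compound addition. %Activity was normalised to no-cell wells (complete cell-killing) and DMSO (no toxicity), and curves were fitted and classified.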
ATXN viability: cell viability loss in ATXN counter-screen. Potency, µM (top dose mostly 56.7 µM), most hits filed as cytotoxic. S2 cells (HEK-293 line with an ATXN2-luciferase reporter) viability, CellTiter-Fluor protease fluorescence, 24 h. 0.49% of 400,000 active; further: nearly all actives have a fitted effect of over 40% in size
A549 tox: counter-screen for Nrf2 inhibitors: cytotoxicity in A549 cells; Potency, µM (titrated, usually from 46 µM), most hits filed as inhibitors; A549 ARE-Fluc cells, CellTiter-Fluor viability, 18-24 h; 0.16% of 390,000 active
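A549 ARE_Fluc cells in 5% FBS OPTI-MEM were exposed to compounds in concentration-response for 18-24 h at 37 deg C. Viability was read by CellTiter-Fluor fluorescence (Ex 405/Em 525) after 30 min, before the luciferase read.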
Nrf2 block: inhibitors of Nrf2 signaling; Potency, µM (series often up to 46 µM), usual class: inhibitors; AID 504444; 2.1% of 360,000 active; A549 ARE-Fluc reporter, luciferase luminescence, 18-24 h; further: nearly all actives have a fitted effect of over 60% in size
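Two sequential reads on A549 ARE_Fluc cells exposed to compound for 18-24 h: a CellTiter-Fluor fluorescence read for viability, then a luciferase luminescence read for Nrf2/ARE activity.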
ATXN2 expr inh: reduces ATXN2 reporter expression in HEK-293 cells; HEK-293 ATXN2-luciferase reporter, luminescence, 24 h; Potency, µM (doses to about 57 µM), hits mostly inhibitors; 0.72% of 360,000 active; AID 1745845; further: nearly all actives have a fitted effect of over 55% in size
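ATXN2-luciferase reporter cells (luciferase flanked by upstream and downstream ATXN2 gene portions) were treated 24 h at 37 °C with compounds at up to 57 uM. SteadyGlo luminescence gave expression; GF-AFC fluorescence gave viability.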
TGFb CAGA inh: confirmation of TGF-b signaling inhibitors in HepG2 reporter cells; 63% of 1,600 active; HepG2 CAGA-GFP TGF-b reporter, GFP fluorescence, 18 h; cells stimulated with TGF-beta, 500 pg/mL; Potency, µM (top dose mostly 46.1 µM), actives largely listed as inhibitors; shares compounds with TGFb SMAD3 inh; further: nearly all actives have a fitted effect of over 65% in size
HepG2 tox-2: HepG2 cytotoxicity, TGF-b inhibitor counterscreen; 27% of 1,600 active; Potency, µM (doses to about 46.1 µM), hits mostly inhibitors; AID 720535; HepG2 CAGA-GFP viability, ATP luminescence, 18 h; cells stimulated with TGF-beta, 500 pg/mL; shares compounds with TGFb SMAD3 inh; further: nearly all actives have a fitted effect of over 70% in size
TGFb CCL64 inh: TGF-b inhibition, CCL64 orthogonal assay; AID 720536; Potency, µM (series often up to 46.1 µM), hits mostly inhibitors; 41% of 1,600 active; CCL64 CAGA-GFP reporter, TGF-b stimulated, GFP fluorescence, 18 h; shares compounds with TGFb SMAD3 inh; further: nearly all actives have a fitted effect of over 65% in size
COP TGFb inh: validation of TGF-b inhibitors in HepG2 COP promoter reporter; shares compounds with TGFb SMAD3 inh; HepG2 COP-GFP TGF-b reporter, GFP fluorescence, 18 h; cells stimulated by added recombinant TGF-beta; Potency, µM (highest dose often 46.1 µM), most hits filed as inhibitors; 3% of 1,600 active; AID 720537; further: nearly all actives have a fitted effect of over 70% in size
Hits are given with their value; . = inactive; ? = inconclusive; / = not tested or not shown. The call rests on the fitted dose curve; in most records, active means well fitted curve in the direction sought with a large enough effect; inconclusive means small, poorly fitted or top-dose-only effect, or another doubt; inactive means no such curve, though single readings can be large; an effect the other way counts as inactive or inconclusive.

SMILES	TGFb SMAD3 inh	HepG2 tox-1	ATXN viability	A549 tox	Nrf2 block	ATXN2 expr inh	TGFb CAGA inh	HepG2 tox-2	TGFb CCL64 inh	COP TGFb inh
CCCc1nc2oc3c(Cl)ncnc3c2c2c1CCCC2	.	.	?	.	.	?	/	/	/	/
COCCCNc1ncnc2c1cnn2-c1ccc(F)cc1	.	.	/	.	/	/	/	/	/	/
Cn1cc([N+](=O)[O-])c(C(=O)Nc2ccc3nc(-c4ccccc4)[nH]c3c2)n1	7.9µM	.	.	.	?	.	6.5µM	?	.	.
NC(c1ccc(F)c(F)c1)c1nc(-c2cc(F)cc(F)c2)cs1 (stereo not given)	.	.	.	/	/	.	/	/	/	/
O=C(Cn1ncc(Cl)c(Cl)c1=O)N1CCN(S(=O)(=O)c2ccc3ccccc3c2)CC1	4µM	.	/	.	?	?	2.6µM	2.6µM	5.2µM	.
O=C(CNC(=O)c1ccccc1)OC(Cc1ccccc1)C(=O)Nc1cc(C(F)(F)F)ccc1Cl (stereo not given)	/	/	/	.	.	/	/	/	/	/
O=C(Nc1ccc(Cl)cc1)Nc1csc([N+](=O)[O-])c1	4µM	.	.	.	.	?	6.5µM	6.5µM	5.2µM	.
COc1ccc(/C=C\c2onc(C)c2S(=O)(=O)N2CCC(C(=O)Nc3ccc(Cl)cc3)CC2)cc1	.	.	/	.	.	/	/	/	/	/
COc1ccccc1C(CC(=O)Nc1ccc(Cl)cc1)c1ccc(OC(C)C)cc1 (stereo not given)	.	.	.	.	?	.	/	/	/	/
O=C(c1[nH]c(C(F)(F)F)nc1-c1ccccc1)N1CCN(c2cccc(C(F)(F)F)n2)CC1	11µM	.	.	/	/	.	16µM	.	13µM	.
CN(C(=O)c1ccc(NC(=O)Cc2cccc(NC(=O)C3CCN(C(=O)CCc4ccccc4)CC3)c2)cc1)C1CCCC1	13µM	.	.	.	.	.	?	.	.	.
CC(C)(C)C(=O)/C(=C/c1ccncc1)n1cncn1	4.47µM	14.1µM	/	?	.	15.8µM	18.4µM	13µM	5.8µM	?
Cc1cc(NC(=O)c2ccc([N+](=O)[O-])o2)ccc1NC(=O)c1ccco1	7.08µM	.	?	?	.	.	4.11µM	20.6µM	?	.
Cc1nnc(SCc2nnc(-c3cccs3)o2)n1Cc1ccccc1	.	.	.	.	.	.	/	/	/	/
CCSc1nnc(NC(=O)Nc2cccc(C)c2)s1	7.9µM	.	.	.	.	.	?	?	?	.
O=C(c1ccc(=O)[nH]c1)N(Cc1cccs1)C1(C(=O)NC2CCCC2)CCCCC1	.	.	.	.	.	.	/	/	/	/
Cc1cccc(N2CCN(C(=O)c3c(C)nn(Cc4ccccc4Cl)c3C)CC2)c1C	20µM	.	.	.	/	.	10µM	?	?	.
CCOc1ccc(CCN2C(=S)N([C@@H](CC(C)C)CN3CCCC3CN3C(=S)NC[C@@H]3Cc3ccc(O)cc3)C[C@@H]2CC(C)C)cc1 (stereo not given in full)	4.5µM	.	?	.	?	.	12µM	.	?	.
Cc1cc(Nc2nc3ccccc3[nH]c2=O)n(-c2ccccc2)n1	10µM	.	.	.	?	.	8.2µM	.	12µM	.
Oc1ccc(CCc2ccccn2)cc1	.	.	.	/	/	/	/	/	/	/
CCN(CC)C(=O)[C@H]1C[C@H](CC(=O)NC/C=C(\C)CCC=C(C)C)C(=O)N2CCc3c([nH]c4cc(-c5ccco5)ccc34)[C@]12C	8.91µM	.	?	?	?	?	?	?	13µM	.
CCC1=C(CC2NCCc3ccccc32)CC2c3cc(OC)c(OC)cc3CCN2C1 (stereo not given)	2.8µM	.	?	7.3µM	3.7µM	8.9µM	1.5µM	?	5.2µM	.
Cc1cc2c([nH]c3ccccc32)c2c1OC(C)(C)C=C2	?	.	.	.	?	.	/	/	/	/
CCN(CC)C(=O)CSc1nnc2nnc3cc(Cl)ccc3n12	4µM	.	.	?	?	.	23µM	23µM	?	?
CCN(C(=O)c1cc2c(C)nc3ccccc3c2o1)c1cc(Cl)ccc1OC	10µM	.	.	.	?	?	?	.	?	.
SMILES	TGFb SMAD3 inh	HepG2 tox-1	ATXN viability	A549 tox	Nrf2 block	ATXN2 expr inh	TGFb CAGA inh	HepG2 tox-2	TGFb CCL64 inh	COP TGFb inh
CC(C)CCNC(=O)c1onc(CSc2nc3ccccc3[nH]2)c1C(=O)NCCC(C)C	?	.	.	.	.	.	/	/	/	/
COc1cccc(/C=C2/CCC(CN(C)C)C2=O)c1 (stereo not given)	2.5µM	.	/	.	.	13µM	2.6µM	5.8µM	1.5µM	?
O=C(Nc1ccc([N+](=O)[O-])cc1)Nc1ccc(Cl)cc1F	2.2µM	2.8µM	.	?	?	?	?	?	4.1µM	.
Cc1ccc(NS(=O)(=O)c2ccc(NC(=O)c3cccs3)cc2)cc1	.	.	.	.	?	.	/	/	/	/
COc1ccc(N2CCCC2)c(NC(=O)c2ccc([N+](=O)[O-])o2)c1	5.6µM	.	?	.	?	.	?	?	?	.
CCC(C(=O)NCCc1ccccc1OC)n1nc(C)c2c(C)n(-c3ccccc3)nc2c1=O (stereo not given)	.	.	/	.	?	/	/	/	/	/
COc1cccc(C(O)c2nc(-c3cccc(CO)c3)cs2)c1 (stereo not given)	.	.	.	/	/	.	/	/	/	/
Cc1ccc2sc(N(CCCN(C)C)C(=O)CCS(=O)(=O)c3ccccc3)nc2c1C	5.6µM	6.3µM	/	.	.	?	?	?	3.3µM	?
CCCCC(=O)N(C)c1c(C)nc2ccc(C(=O)N(CC)CCN(C)C)cn12	.	.	.	/	/	.	/	/	/	/
